Measured values reported in PubChem BioAssay AID1159580 (chemical genetic matrix, 2015).
The whole screen tested about 5,500 compounds, of which about 2,000 (36%) were called active. Not shown: some 18% with an inconclusive outcome. Cut-off read from the data, not from the text of the source: active = normalized growth mostly below about 0.91 (no sharp cut-off); inconclusive = no clear call, values can overlap the other calls; inactive = mostly above about 0.92. The list shows a part of the results.

Experiment: chemical genetic growth profiling, strain panel (AID 1159580);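 note: tested at 20 µM; growth read once vehicle control cultures reached saturation at 30 °C; 1 = growth at the plate median or of vehicle wells; lower values mean less growth of the strain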
Conditions: growth OD

Measured: normalized growth

COc1cc([C@H]2Oc3cc([C@H]4Oc5cc(O)cc(O)c5C(=O)[C@@H]4O)ccc3O[C@@H]2CO)ccc1O
inactive: S. cerevisiae deletion strains, locus YJR075W, strain HOC1, stronger effect = lower value 0.999 | S. cerevisiae deletion strains, locus YKL009W, strain mrt4, stronger effect = lower value 0.984 | S. cerevisiae deletion strains, locus YKL068W, stronger effect = lower value 0.981 | S. cerevisiae deletion strains, locus YKL085W, strain MDH1 (second series), stronger effect = lower value 1.02 | S. cerevisiae deletion strains, locus YKL085W, strain MDH1, stronger effect = lower value 1.02 | S. cerevisiae deletion strains, locus YKL160W, strain elf1, stronger effect = lower value 1.01 | S. cerevisiae deletion strains, locus YKL190W, strain CNB1, stronger effect = lower value 0.989 | S. cerevisiae deletion strains, locus YKR001C, strain vps1, stronger effect = lower value 0.961 | S. cerevisiae deletion strains, locus YKR026C, strain gcn3, stronger effect = lower value 1.01 | S. cerevisiae deletion strains, locus YKR091W, strain srl3, stronger effect = lower value 1.01 | S. cerevisiae deletion strains, locus YLL001W, strain dnm1, stronger effect = lower value 1.01 | S. cerevisiae deletion strains, locus YLL026W, stronger effect = lower value 1.01 | S. cerevisiae deletion strains, locus YLL041C, strain sdh2, stronger effect = lower value 1.01 | S. cerevisiae deletion strains, locus YLR027C, strain aat2, stronger effect = lower value 1.02 | S. cerevisiae deletion strains, locus YLR039C, strain RIC1, stronger effect = lower value 0.945 | S. cerevisiae deletion strains, locus YLR058C, strain SHM2, stronger effect = lower value 0.998 | S. cerevisiae deletion strains, locus YLR102C, strain apc9, stronger effect = lower value 0.979 | S. cerevisiae deletion strains, locus YLR113W, strain HOG1, stronger effect = lower value 0.986 | S. cerevisiae deletion strains, locus YLR221C, strain rsa3, stronger effect = lower value 0.988 | S. cerevisiae deletion strains, locus YLR258W, strain gsy2, stronger effect = lower value 1 | S. cerevisiae deletion strains, locus YLR262C, strain YPT6 (second series), stronger effect = lower value 1.03 | S. cerevisiae deletion strains, locus YLR262C, strain YPT6, stronger effect = lower value 0.953 | S. cerevisiae deletion strains, locus YLR268W, strain sec22, stronger effect = lower value 0.965 | S. cerevisiae deletion strains, locus YLR320W, strain mms22, stronger effect = lower value 0.991 | S. cerevisiae deletion strains, locus YLR330W, strain CHS5, stronger effect = lower value 1 | S. cerevisiae deletion strains, locus YLR342W, strain FKS1 (second series), stronger effect = lower value 1.01 | S. cerevisiae deletion strains, locus YLR342W, strain FKS1, stronger effect = lower value 1.01 | S. cerevisiae deletion strains, locus YLR357W, strain rsc2, stronger effect = lower value 1.03 | S. cerevisiae deletion strains, locus YLR370C, strain arc18, stronger effect = lower value 1 | S. cerevisiae deletion strains, locus YLR371W, strain rom2, stronger effect = lower value 0.971 | S. cerevisiae deletion strains, locus YLR384C, strain iki3, stronger effect = lower value 1.02 | S. cerevisiae deletion strains, locus YLR418C, strain cdc73, stronger effect = lower value 0.978 | S. cerevisiae deletion strains, locus YML016C, strain PPZ1, stronger effect = lower value 1.01 | S. cerevisiae deletion strains, locus YML032C, strain rad52, stronger effect = lower value 0.945 | S. cerevisiae deletion strains, locus YML120C, strain ndi1, stronger effect = lower value 1.01 | S. cerevisiae deletion strains, locus YML124C, strain tub3, stronger effect = lower value 0.986 | S. cerevisiae deletion strains, locus YMR058W, strain fet3, stronger effect = lower value 0.998 | S. cerevisiae deletion strains, locus YMR078C, strain ctf18, stronger effect = lower value 0.979 | S. cerevisiae deletion strains, locus YMR125W, strain sto1, stronger effect = lower value 1.03 | S. cerevisiae deletion strains, locus YMR129W, stronger effect = lower value 1.01 | S. cerevisiae deletion strains, locus YMR205C, strain PFK2, stronger effect = lower value 1.01 | S. cerevisiae deletion strains, locus YMR223W, strain ubp8, stronger effect = lower value 0.958 | S. cerevisiae deletion strains, locus YMR231W, strain pep5, stronger effect = lower value 1.01 | S. cerevisiae deletion strains, locus YMR263W, strain SAP30, stronger effect = lower value 0.998 | S. cerevisiae deletion strains, locus YMR307W, strain GAS1, stronger effect = lower value 0.905 | S. cerevisiae deletion strains, locus YNL067W, strain RPL9B, stronger effect = lower value 0.994 | S. cerevisiae deletion strains, locus YNL071W, strain lat1, stronger effect = lower value 0.995 | S. cerevisiae deletion strains, locus YNL128W, strain TEP1, stronger effect = lower value 0.993 | S. cerevisiae deletion strains, locus YNL153C, strain GIM3, stronger effect = lower value 1 | S. cerevisiae deletion strains, locus YNL183C, strain NPR1, stronger effect = lower value 0.932 | S. cerevisiae deletion strains, locus YNL209W, strain ssb2, stronger effect = lower value 1.01 | S. cerevisiae deletion strains, locus YNL233W, strain BNI4, stronger effect = lower value 0.997 | S. cerevisiae deletion strains, locus YNL248C, strain rpa49, stronger effect = lower value 1.01 | S. cerevisiae deletion strains, locus YNL250W, strain rad50, stronger effect = lower value 0.975 | S. cerevisiae deletion strains, locus YNL271C, strain bni1, stronger effect = lower value 0.969 | S. cerevisiae deletion strains, locus YNL298W, strain CLA4, stronger effect = lower value 0.965 | S. cerevisiae deletion strains, locus YNL307C, strain MCK1, stronger effect = lower value 0.969 | S. cerevisiae deletion strains, locus YNL322C, strain KRE1 (second series), stronger effect = lower value 1.01 | S. cerevisiae deletion strains, locus YNL322C, strain KRE1, stronger effect = lower value 0.993 | S. cerevisiae deletion strains, locus YNR049C, strain mso1, stronger effect = lower value 1.01 | S. cerevisiae deletion strains, locus YNR052C, strain pop2, stronger effect = lower value 0.979 | S. cerevisiae deletion strains, locus YOL006C, strain TOP1, stronger effect = lower value 0.969 | S. cerevisiae deletion strains, locus YOL012C, strain htz1 0.746 | S. cerevisiae deletion strains, locus YOL147C, strain pex11, stronger effect = lower value 0.973 | S. cerevisiae deletion strains, locus YOR001W, strain rrp6, stronger effect = lower value 1.01 | S. cerevisiae deletion strains, locus YOR061W, strain CKA2, stronger effect = lower value 1 | S. cerevisiae deletion strains, locus YOR069W, strain VPS5, stronger effect = lower value 1.01 | S. cerevisiae deletion strains, locus YOR070C, strain gyp1, stronger effect = lower value 1.01 | S. cerevisiae deletion strains, locus YOR080W, strain dia2, stronger effect = lower value 1.02 | S. cerevisiae deletion strains, locus YOR083W, strain WHI5, stronger effect = lower value 1.01 | S. cerevisiae deletion strains, locus YOR106W, strain vam3, stronger effect = lower value 1.01 | S. cerevisiae deletion strains, locus YOR136W, strain idh2, stronger effect = lower value 0.973 | S. cerevisiae deletion strains, locus YOR144C, strain elg1, stronger effect = lower value 0.96 | S. cerevisiae deletion strains, locus YOR184W, strain ser1, stronger effect = lower value 0.947 | S. cerevisiae deletion strains, locus YOR231W, strain MKK1, stronger effect = lower value 1.02 | S. cerevisiae deletion strains, locus YOR265W, strain rbl2, stronger effect = lower value 1.01 | S. cerevisiae deletion strains, locus YOR270C, strain vph1, stronger effect = lower value 0.961 | S. cerevisiae deletion strains, locus YOR290C, strain snf2, stronger effect = lower value 0.996 | S. cerevisiae deletion strains, locus YOR316C, strain cot1, stronger effect = lower value 0.985 | S. cerevisiae deletion strains, locus YPL051W, strain arl3, stronger effect = lower value 1 | S. cerevisiae deletion strains, locus YPL055C, strain LGE1, stronger effect = lower value 0.995 | S. cerevisiae deletion strains, locus YPL078C, strain atp4, stronger effect = lower value 1.02 | S. cerevisiae deletion strains, locus YPL106C, strain sse1, stronger effect = lower value 0.994 | S. cerevisiae deletion strains, locus YPL240C, strain hsp82, stronger effect = lower value 1.01 | S. cerevisiae deletion strains, locus YPL241C, strain CIN2, stronger effect = lower value 0.975 | S. cerevisiae deletion strains, locus YPL256C, strain CLN2, stronger effect = lower value 1.01 | S. cerevisiae deletion strains, locus YPR119W, strain clb2, stronger effect = lower value 0.993 | S. cerevisiae deletion strains, locus YPR141C, strain kar3, stronger effect = lower value 0.985 | S. cerevisiae deletion strains, locus YPR163C, strain tif3, stronger effect = lower value 0.973 | S. cerevisiae deletion strains, locus YPR167C, strain met16, stronger effect = lower value 0.996 | S. cerevisiae deletion strains, strain wtn01, stronger effect = lower value 0.987 | S. cerevisiae strains, strain wild type, stronger effect = lower value 1
